According to PubChem BioAssay (NCI):
The panel holds about 83,000 compounds, 20% with a hit somewhere; the sample as a whole holds those more often.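 How to read the values: 0–100, growth inhibition (40 = 60% inhibited); 0, no net growth; -100 to 0, cell death (-40 = 40% of starting cells died; -100 = all dead).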 Active and inactive are the calls of the source. Rule for the calls: active = growth percent below 10; inactive = the rest.

Tests used:
Assay in all cases: NCI-60 one-dose screen, 48 h (100 = growth as untreated, 0 = no growth, -100 = all killed)
Settings in all cases: 10 µM unless noted
[1] = test system: DU-145 prostate
[2] = test system: K-562 leukemia
[3] = test system: MALME-3M melanoma
[4] = test system: MDA-MB-231 breast
[5] = test system: RXF 393 renal
[6] = test system: SF-268 CNS
[7] = test system: SF-295 CNS
[8] = test system: SF-539 CNS
[9] = test system: UACC-257 melanoma
[10] = test system: M14 melanoma

Measured: growth

CC(C)[C@@H]1NC(=O)[C@]2(C)CSC(=N2)c2ccnc(c2)CNC(=O)C[C@@H](/C=C/CCS)OC1=O
inactive: [1] 10.5% | [3] 14.6% | [4] 11.5% | [6] 13% | [8] 17.2%
active: [2] 6.95% | [5] -61.7% | [7] -1.44% | [9] -25% | [10] 8.55%

COc1ccc(-c2nnc(SCC(=O)Nc3ccc(C(=O)/C=C/c4ccccc4)cc3)o2)cc1OC
inactive: [1] 96.7% | [2] 95.4% | [3] 104% | [4] 106% | [5] 99.8% | [6] 97.6% | [7] 104% | [8] 95.7% | [9] 105% | [10] 105%

COc1ccccc1N1CCN(CC(O)COc2c(Br)c(Br)c(Br)c3c2OC(C)(C)C3)CC1 (stereo not given)
inactive: [1] 97.2% | [2] 11% | [3] 67.2% | [4] 44.9% | [5] 40.2% | [6] 131% | [7] 29.8% | [8] 94.1% | [9] 96.9% | [10] 29.9%

Clc1ccc(OCc2nc(-c3ccccc3)n[nH]2)c(Cl)c1
inactive: [1] 109% | [2] 111% | [3] 104% | [4] 98.8% | [5] 108% | [6] 96.6% | [7] 97.8% | [8] 99.4% | [9] 97.8% | [10] 106%

O=[N+]([O-])c1ccccc1NC1c2ccccc2Oc2ccccc21
inactive: [1] 58.3% | [2] 11.2% | [3] 48.4% | [4] 71.7% | [5] 81.1% | [6] 41.2% | [7] 23.6% | [8] 58.2% | [9] 74.2% | [10] 36.6%

CC(C)CNCC(O)COc1ccc(C(C)(C)c2ccc(OCC(O)CNCC(C)C)cc2)cc1 (stereo not given)
inactive: [1] 44.7% | [5] 41.8% | [6] 55.3% | [7] 32.4%
active: [2] -60% | [3] -63.1% | [4] -14.4% | [8] -41.1% | [9] -37.4% | [10] -57.5%

CC(C)C(=O)Nc1nc2c(s1)CCCc1ccn(S(=O)(=O)c3ccccc3)c1-2
inactive: [1] 98.8% | [2] 73.8% | [3] 114% | [4] 108% | [5] 119% | [6] 99.2% | [7] 90.6% | [8] 100% | [9] 93.7% | [10] 96.9%

N#Cc1c(N)nc2c(c1N)C(c1ccc(Cl)cc1)C1=C(CCCC1=O)N2c1sc2c(c1C#N)CCCC2 (stereo not given)
inactive: [1] 99.7% | [2] 74.2% | [3] 90.7% | [4] 75.4% | [5] 60.6% | [6] 89.5% | [7] 101% | [8] 96% | [9] 92.6% | [10] 90.3%

O=C(O)c1ccccc1C(=O)c1ccc(I)cc1
inactive: [1] 109% | [2] 104% | [3] 98.3% | [4] 110% | [5] 108% | [6] 106% | [7] 102% | [8] 98.9% | [9] 117% | [10] 98.2%

COC(=O)Nc1nc2ccc(Sc3ccccc3)cc2[nH]1
inactive: [1] 17.5% | [3] 41.9% | [4] 45.6% | [5] 15% | [6] 37.8% | [9] 52.1%
active: [2] 5.33% | [7] -16.1% | [8] 0.846% | [10] 8.93%

Cc1c(NC(=O)c2sc3nc4c(cc3c2N)CN(Cc2ccccc2)CC4)cccc1C(F)(F)F
inactive: [1] 54.9% | [3] 63.8% | [4] 73.8% | [5] 67.2% | [6] 65.6% | [7] 41.5% | [8] 65% | [9] 52.2% | [10] 31.2%
active: [2] 8.08%

Nc1ncnc2c1c(-c1ccc(Oc3ccccc3)cc1)nn2C[C@H]1SSC[C@@H]1O
inactive: [1] 48% | [4] 61.4% | [5] 28.7% | [6] 43.4% | [7] 48.4% | [8] 38%
active: [2] 5.41% | [3] -48.4% | [9] 9.88% | [10] -90%

Cc1cccc(Cc2cnc(NC(=O)CCc3ccc(C)o3)s2)c1
inactive: [1] 18.8% | [3] 82.8% | [4] 15.4% | [6] 38% | [7] 10.4% | [9] 79.6% | [10] 11.5%
active: [2] 6.63% | [5] 8.05% | [8] 2.41%

COc1cc(-c2nc3ccccc3s2)ccc1OCc1nc2n(n1)S(=O)(=O)c1ccccc1N2c1ccccc1
inactive: [1] 110% | [2] 81.7% | [3] 66.7% | [4] 79.5% | [5] 114% | [6] 102% | [7] 107% | [8] 104% | [9] 112% | [10] 120%

COc1cc(/C=C2/Oc3cc4occc4c(OC)c3C2=O)ccc1OCC(=O)Nc1ccncc1
inactive: [1] 112% | [2] 107% | [3] 110% | [4] 89.9% | [5] 118% | [6] 105% | [7] 107% | [8] 97% | [9] 104% | [10] 98.8%

COc1ccccc1NC(=O)COc1ccc(/C=C2/Oc3cc4occc4c(OC)c3C2=O)cc1OC
inactive: [1] 114% | [2] 99.4% | [3] 115% | [4] 99.8% | [5] 103% | [6] 103% | [7] 103% | [8] 101% | [9] 100% | [10] 106%

COC(=O)c1oc2c(C(=O)/C=C/c3ccc(OC)cc3)c(OCCN3CCOCC3)ccc2c1C
inactive: [6] 11.5% | [7] 18.3% | [9] 55.5% | [10] 11.5%
active: [1] 1.8% | [2] -37.3% | [3] -14.1% | [4] 3.21% | [5] -64.4% | [8] -34%

CCOC(=O)C1=C(N)Oc2cc(OC)ccc2C1c1ccc(F)c(F)c1 (stereo not given)
active: [5] -9.59%
inactive: [1] 37.7% | [2] 11.2% | [3] 59.3% | [4] 47.4% | [6] 51.3% | [7] 17.7% | [8] 17.8% | [9] 53.4% | [10] 18%

CS(=O)(=O)Nc1cccc(-c2ccc3ncnc(Nc4ccc(F)c(Cl)c4)c3c2)c1
inactive: [1] 28.4% | [2] 11.2% | [3] 31% | [5] 23.7% | [6] 38.9% | [8] 25.9% | [9] 49.4% | [10] 10.5%
active: [4] -2.84% | [7] 3.13%

CN(C)c1ccc(/C=N/N=C(N)N)cc1
inactive: [1] 92.6% | [2] 40% | [3] 77% | [4] 75.8% | [5] 75.1% | [6] 87% | [7] 61.4% | [8] 90.9% | [9] 72.4% | [10] 51.2%

COc1ccc(-c2nn(-c3ccc(NC(=O)Nc4cc(C(F)(F)F)cc(C(F)(F)F)c4)cc3)cc2-c2ccncc2)cc1Cl
inactive: [1] 30.4% | [2] 17.2% | [3] 11.4% | [6] 21.8% | [8] 24.6% | [9] 13.6% | [10] 20.6%
active: [4] 8.03% | [5] -26.2% | [7] 4%

Cn1c(I)c(C#C[Si](C)(C)C)c(=O)[nH]c1=O
inactive: [1] 64.3% | [7] 96.2% | [8] 96.7%
active: [2] -71.3% | [3] -65.9% | [4] 9.45% | [5] -86.3% | [6] -8.38% | [9] -36.5% | [10] -50.1%

COc1ccc(C[C@H](N)C(=O)N[C@@H]2[C@@H](CO)OC(n3cnc4c(N(C)C)ncnc43)[C@@H]2O)cc1 (stereo not given in full)
active: [1] -7.63% | [2] -11.4% | [3] -78.1% | [4] -10.1% | [5] -86.6% | [6] -42.5% | [7] -43% | [8] -42.9% | [9] -64.7% | [10] -85.5%

CCc1cccc(C)c1NC(=O)c1sc2nc3c(cc2c1N)CCCCC3
active: [2] 9.14% | [10] 3.86%
inactive: [1] 13.2% | [3] 47% | [4] 35.6% | [5] 11.6% | [6] 56.5% | [7] 27% | [8] 11.1% | [9] 71.7%

COc1cc([C@@H]2c3cc4c(cc3C(OC3O[C@@H]5COC(C)O[C@H]5[C@H](O)[C@H]3O)C3COC(=O)[C@@H]32)OCO4)cc(OC)c1O (stereo not given in full)
inactive: [1] 15.9% | [2] 30.5% | [3] 40.2% | [4] 78.3% | [5] 28.9% | [6] 23.9% | [9] 51.2%
active: [7] -10.4% | [8] -5.44% | [10] 4.19%

CC(C(C(=O)N1CCCCC1)N1CCCCC1)N1CCCCC1 (stereo not given)
inactive: [1] 122% | [2] 94.7% | [3] 118% | [4] 112% | [5] 112% | [6] 115% | [7] 117% | [8] 116% | [9] 101% | [10] 103%

O=C1COc2ccccc2C(=O)N1CCCCN1CCCCC1
inactive: [1] 93.7% | [2] 50% | [3] 93.8% | [4] 109% | [5] 118% | [6] 100% | [7] 93.9% | [8] 102% | [9] 102% | [10] 91.9%
